Assay outcomes from PubChem BioAssay.
LmPK inhibitor: inhibitors of Leishmania mexicana pyruvate kinase; Potency, µM (series often up to 57.5 µM), for inactives: top-dose activity change, negative = inhibition, most hits filed as inhibitors; 290,000 compounds, 0.37% hits; Q27686; purified LmPK, Kinase-Glo ATP luminescence, 1 h; note: potency is the fitted concentration of half-maximal effect; % is set by controls: 0 for no effect and ±100 for the full control effect
Target sequence (Q27686 whole entry, looked up): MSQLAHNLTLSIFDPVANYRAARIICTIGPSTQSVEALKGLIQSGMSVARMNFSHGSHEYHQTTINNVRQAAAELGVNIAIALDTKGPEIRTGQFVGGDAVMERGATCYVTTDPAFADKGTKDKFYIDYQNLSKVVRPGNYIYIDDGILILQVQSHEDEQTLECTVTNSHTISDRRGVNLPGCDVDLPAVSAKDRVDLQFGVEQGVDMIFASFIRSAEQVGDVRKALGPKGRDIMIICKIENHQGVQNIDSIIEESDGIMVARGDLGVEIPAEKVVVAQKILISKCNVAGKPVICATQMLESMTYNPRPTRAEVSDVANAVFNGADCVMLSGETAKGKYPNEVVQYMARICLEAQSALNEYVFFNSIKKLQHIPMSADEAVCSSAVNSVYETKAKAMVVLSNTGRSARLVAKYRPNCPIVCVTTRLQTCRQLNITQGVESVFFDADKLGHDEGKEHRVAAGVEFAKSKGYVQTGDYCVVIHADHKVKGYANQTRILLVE
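Kinase-Glo luminescence read after 1 h RT reaction of 0.1 nM LmPK with 0.5 mM PEP and 0.1 mM ADP. Activity scaled between uninhibited and enzyme-free controls.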
Shiga inhibitor: inhibitors of Shiga toxin in Vero cells. 290,000 compounds, 9.2% hits. Vero cells, Shiga toxin protein synthesis inhibition reporter. inhibition, % at 38.7 µM; in the data active = inhibition mostly above about 28%, no sharp cut-off; inactive = mostly below about 43%; note: 0% is about no effect
Cycloheximide cs: counter-screen for Shiga toxin inhibitors: cycloheximide protein synthesis inhibition; cell reporter, cycloheximide protein synthesis inhibition counterscreen; 300,000 compounds, 12% hits; max response, %; in the data active = max response mostly above about 13%, no sharp cut-off; inactive = mostly below about 14%; note: read at 38.3 µM for the half of the compounds with a filed dose; 0% is about no effect
Pf growth 48h: inhibits P. falciparum growth in the first generation, 48 h; P. falciparum luciferase growth in erythrocytes, 48 h; Potency, µM (titrated, usually from 28.7 µM), inactives show at the highest dose activity change, negative = inhibition, actives largely listed as inhibitors; 310,000 compounds, 5.9% hits; AID 504832; note: potency is the fitted concentration of half-maximal effect; % is set by controls: 0 for no effect and ±100 for the full control effect
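Growth was read as firefly luciferase luminescence after a 48 h, 37 C, 5% CO2 exposure of compounds to reporter-bearing P. falciparum cultures (0.1% parasitemia, 2% hematocrit final) in Albumax-supplemented RPMI 1640.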
Pf growth 96h: inhibits malaria parasite growth, 96 h. P. falciparum luciferase reporter growth, 96 h. Potency, µM (doses to about 28.7 µM), inactives show top-dose activity change, negative = inhibition, hits mostly inhibitors. 320,000 compounds, 6.9% hits; note: potency is the fitted concentration of half-maximal effect; % is set by controls: 0 for no effect and ±100 for the full control effect
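96 h incubation, 37 C, 5% CO2, of luciferase-reporter P. falciparum-infected RBCs (2% hematocrit, 0.05% parasitemia final) with test compounds; endpoint luminescence.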
* hit, by the source's call; [ ] = another dose, or the depositor's remark. Shown are actives, neighbours in structure and some others; about 22% of the full set was active somewhere. Unless noted, calls come from the whole dose curve; as a rule, active = well fitted inhibition curve with a large enough effect; inconclusive = small, poorly fitted or top-dose-only effect, or another doubt; inactive = no such curve, though single readings can be large or run the other way.

How did N#Cc1nc(-c2ccc(F)cc2)oc1N1CCCC1 do in these assays?
LmPK inhibitor: -3%; Shiga inhibitor: 10; Cycloheximide cs: 4; Pf growth 48h: 42%; Pf growth 96h: 0.29µM*

What do the screens show for `CCCCNC(=O)CNC(=S)N(Cc1ccccc1F)C1CCCCC1`?
LmPK inhibitor: 3%; Shiga inhibitor: -11; Cycloheximide cs: -3; Pf growth 48h: 156%; Pf growth 96h: inconclusive

What do the screens show for `CCOC(=O)C(C)Oc1cccc2c(=O)n(CC(=O)NCc3ccc(F)cc3)ccc12` (configuration not stated)?
LmPK inhibitor: 5%; Shiga inhibitor: -4; Cycloheximide cs: -1; Pf growth 48h: -14%; Pf growth 96h: 19%

Results for C=CCN(C(=O)c1ccc2snnc2c1)c1ccccc1 ?
LmPK inhibitor: -2%; Shiga inhibitor: 6; Cycloheximide cs: -8; Pf growth 48h: -5%; Pf growth 96h: 25%

What do the screens show for `CCN(c1ccccc1)S(=O)(=O)c1ccc(OC)c(NC(=O)Cc2ccccc2OC)c1`?
Pf growth 48h: 12µM*; Pf growth 96h: 13µM*

What do the screens show for `Cc1nnc(SCC(=O)Nc2ccc3c(c2)OCO3)o1`?
LmPK inhibitor: 1%; Shiga inhibitor: 11; Cycloheximide cs: -3; Pf growth 48h: 7%; Pf growth 96h: 13µM*

How did O=C(O)C1CC=CCC1C(=O)N1CCN(c2nc(-c3ccccc3)c3ccccc3n2)CC1 (configuration not stated) do in these assays?
LmPK inhibitor: 7%; Shiga inhibitor: -5; Cycloheximide cs: -1; Pf growth 48h: inconclusive

How did CCOc1ccc(OCc2cccc(C(=O)Nc3ccc(CN4CCCCC4)cc3)c2)cc1 do in these assays?
LmPK inhibitor: -5%; Shiga inhibitor: 87*; Cycloheximide cs: 122*; Pf growth 48h: inconclusive; Pf growth 96h: inconclusive

How did CCOC(=O)c1c(C)n(CC(O)c2ccccc2)c2ccc(O)cc12 (configuration not stated) do in these assays?
LmPK inhibitor: 1%; Shiga inhibitor: -9; Cycloheximide cs: -2; Pf growth 48h: 12µM*; Pf growth 96h: 12µM*

What do the screens show for `O=C(NCC1COCCO1)c1ccc(OC2CCN(CCc3ccccc3)CC2)cc1` (configuration not stated)?
LmPK inhibitor: 5%; Shiga inhibitor: 20; Cycloheximide cs: 2; Pf growth 48h: 1%; Pf growth 96h: 2%

How did O=C(NC(=S)Nc1ccc(CN2CCCCC2)cc1)c1ccco1 do in these assays?
LmPK inhibitor: 2%; Shiga inhibitor: 32; Cycloheximide cs: 11; Pf growth 48h: -3%; Pf growth 96h: -16%

Results for CCOC(=O)Nc1cc(OCC)c(NC(=O)C2CC2)cc1OCC ?
LmPK inhibitor: -6%; Shiga inhibitor: -3; Cycloheximide cs: 1; Pf growth 48h: 1%; Pf growth 96h: -19%

Results for CC(=O)Nc1ccc(N2C(=O)c3cccc4c(O)ccc(c34)C2=O)cc1 ?
LmPK inhibitor: -1%; Shiga inhibitor: 4; Cycloheximide cs: -4; Pf growth 48h: -1%[0.00184 µM]; Pf growth 96h: 22%

What do the screens show for `C/C(=N\NC(=O)C1CC1)c1ccc(NC(=O)c2ccc(Br)o2)cc1`?
LmPK inhibitor: -3%; Shiga inhibitor: 55*; Cycloheximide cs: 24*; Pf growth 48h: 80%; Pf growth 96h: 37%

How did COc1ccc(NC(=O)/C=C/c2ccc3c(c2)OCO3)cc1 do in these assays?
LmPK inhibitor: -1%; Shiga inhibitor: 78*; Cycloheximide cs: 48*; Pf growth 48h: 82%; Pf growth 96h: 89%

How did O=S(=O)(c1ccc(Cl)s1)N1CCCc2cccc(O)c21 do in these assays?
LmPK inhibitor: -1%; Shiga inhibitor: 84*; Cycloheximide cs: 50*; Pf growth 96h: 54%

What do the screens show for `CCOC(=O)N1CCN(C(=O)/C(=C\c2ccc(SC)cc2)NC(=O)c2ccccc2)CC1`?
LmPK inhibitor: 1%; Shiga inhibitor: -2; Cycloheximide cs: 1; Pf growth 48h: inconclusive; Pf growth 96h: -14%

What do the screens show for `N#CC1=C(N)Oc2cc(N)ccc2C1c1ccc(F)cc1` (configuration not stated)?
LmPK inhibitor: 1%; Shiga inhibitor: -17; Cycloheximide cs: -2; Pf growth 48h: 6%

Results for COc1ccc(-c2c(S(=O)(=O)c3ccccc3)cnn2-c2ccccc2)cc1 ?
LmPK inhibitor: 3%; Shiga inhibitor: -27; Cycloheximide cs: 7; Pf growth 48h: inconclusive; Pf growth 96h: 6.6µM*

Results for CCOc1ccc(NC(=O)c2cc3ccccc3cc2OC)cc1 ?
LmPK inhibitor: -6%; Shiga inhibitor: 60*; Cycloheximide cs: 36*; Pf growth 48h: -26%; Pf growth 96h: -44%

Results for COCCn1c(SCc2cccc(F)c2)nc2cc(C(=O)OC)ccc2c1=O ?
LmPK inhibitor: -3%; Shiga inhibitor: 28; Cycloheximide cs: -1; Pf growth 48h: inconclusive; Pf growth 96h: inconclusive

How did COC(=O)c1ccc(NC(=O)CSc2nccn2CCc2ccccc2)cc1 do in these assays?
LmPK inhibitor: 4%; Shiga inhibitor: 88; Cycloheximide cs: 44*; Pf growth 48h: 66%

How did O=C(Nc1cc(-c2nc3ccccc3s2)ccc1Cl)c1ccc2c(c1)OCO2 do in these assays?
LmPK inhibitor: -3%; Shiga inhibitor: 52*; Cycloheximide cs: 27*; Pf growth 48h: 52%; Pf growth 96h: 36%

How did Cc1cc(OC(=O)c2c(Cl)cc(Cl)cc2Cl)nc(C)n1 do in these assays?
LmPK inhibitor: 0%; Shiga inhibitor: -4; Cycloheximide cs: -2; Pf growth 48h: 14%; Pf growth 96h: 12%

Results for NS(=O)(=O)c1ccc(CCNC(=S)Nc2ccccc2)cc1 ?
LmPK inhibitor: -1%; Shiga inhibitor: -8; Cycloheximide cs: 0; Pf growth 48h: inconclusive; Pf growth 96h: inconclusive

Results for C#CC[N+]1(CC#Cc2ccc(C#CC[N+]3(CC#C)CCOCC3)cc2)CCOCC1 ?
LmPK inhibitor: 7%; Shiga inhibitor: -7; Cycloheximide cs: -4; Pf growth 48h: -24%; Pf growth 96h: inconclusive

Results for Cc1nc(-c2cccnc2)sc1C(=O)Nc1ccc(F)cc1F ?
LmPK inhibitor: -2%; Shiga inhibitor: -11; Cycloheximide cs: 2; Pf growth 48h: 4%; Pf growth 96h: 47%

Results for CC(C)CNC(=O)c1oc2ccccc2c1COc1ccccc1 ?
LmPK inhibitor: -1%; Shiga inhibitor: -12; Cycloheximide cs: -5; Pf growth 48h: 12µM*; Pf growth 96h: 10µM*

Results for CCn1c(SCC(=O)N/N=C/c2c[nH]c3ccccc23)nnc1-c1ccc(C(C)(C)C)cc1 ?
LmPK inhibitor: -1%; Shiga inhibitor: 4; Cycloheximide cs: 1; Pf growth 48h: inconclusive; Pf growth 96h: 10µM*

What do the screens show for `COc1ccccc1CNS(=O)(=O)c1cc2c3c(c1)CCN3C(=O)CC2`?
Pf growth 48h: inconclusive; Pf growth 96h: 6%

What do the screens show for `CC(C)CN(Cc1cc(=O)oc2cc3c(cc12)CCCC3)CC(C)C`?
LmPK inhibitor: 6%; Shiga inhibitor: -1; Cycloheximide cs: 3; Pf growth 48h: 1.3µM*; Pf growth 96h: inconclusive
